In PubChem BioAssay (EPA / NIEHS):
Results filed as inconclusive are left out. Active and inactive are the calls of the source. How the source made its calls, unless noted: active means hit-call score of the fitted dose curve at least 0.9, where 1 is the maximum; inconclusive means response in the unintended direction; inactive means score below 0.9.

How the values were obtained:
[1] = target: Bile acid receptor (Homo sapiens) (UniProt Q96RI1); assay: OT_FXR_FXRSRC1_1440: Odyssey Thera (OT) 24-hour HEK293T Protein-Complementation Assay for Farnesoid X receptor/SRC-1 Co-activator (AID 2283384)
Bile acid receptor (Homo sapiens), sequence (Q96RI1 whole entry, looked up, the tested form may be a part): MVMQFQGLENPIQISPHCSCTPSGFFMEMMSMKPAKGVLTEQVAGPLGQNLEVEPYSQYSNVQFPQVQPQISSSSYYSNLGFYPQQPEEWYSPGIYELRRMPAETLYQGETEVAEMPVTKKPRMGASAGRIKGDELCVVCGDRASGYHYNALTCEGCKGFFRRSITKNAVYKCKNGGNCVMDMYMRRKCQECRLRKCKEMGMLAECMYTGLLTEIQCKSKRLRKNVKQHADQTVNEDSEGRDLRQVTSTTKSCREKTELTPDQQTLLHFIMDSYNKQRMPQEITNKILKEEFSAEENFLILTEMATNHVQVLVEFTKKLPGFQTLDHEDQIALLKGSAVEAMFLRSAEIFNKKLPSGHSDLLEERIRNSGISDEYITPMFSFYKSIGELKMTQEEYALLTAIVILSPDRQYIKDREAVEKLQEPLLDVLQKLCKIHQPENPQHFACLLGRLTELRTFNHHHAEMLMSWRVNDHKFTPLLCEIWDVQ
Method in brief: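 Compounds are applied to human kidney HEK293T cells expressing bait and prey fused to reporter protein fragments; after 24 h, reconstituted reporter fluorescence is measured. Activity is fitted as signal gain over DMSO.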

[2] = target: Retinoic acid receptor RXR-alpha (Homo sapiens) (UniProt P19793); assay: OT_NURR1_NURR1RXRa_0480: Odyssey Thera (OT) 8-hour HEK293T Protein Complementation Assay for Nurr1/retinoid X receptor (RXR) (AID 2283385)
Retinoic acid receptor RXR-alpha (Homo sapiens), sequence (P19793 whole entry, looked up, the tested form may be a part): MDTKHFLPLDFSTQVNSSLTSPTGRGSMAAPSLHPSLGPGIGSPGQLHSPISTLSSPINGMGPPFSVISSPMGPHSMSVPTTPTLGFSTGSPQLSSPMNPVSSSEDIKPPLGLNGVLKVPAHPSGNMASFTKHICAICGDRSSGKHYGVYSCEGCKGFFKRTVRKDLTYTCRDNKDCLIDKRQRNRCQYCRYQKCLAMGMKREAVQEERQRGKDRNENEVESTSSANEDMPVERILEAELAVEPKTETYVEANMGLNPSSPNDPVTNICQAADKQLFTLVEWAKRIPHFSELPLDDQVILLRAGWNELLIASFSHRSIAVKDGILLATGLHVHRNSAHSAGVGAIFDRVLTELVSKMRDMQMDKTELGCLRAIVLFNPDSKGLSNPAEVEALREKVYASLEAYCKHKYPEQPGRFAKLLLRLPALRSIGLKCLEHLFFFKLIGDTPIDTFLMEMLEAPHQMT
Method in brief: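 8 h compound exposure, HEK293T; Nurr1/RXRα fragment complementation; fluorescence intensity; positive fitting direction vs DMSO baseline.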

[3] = target: Retinoic acid receptor RXR-alpha (Homo sapiens) (UniProt P19793); assay: OT_NURR1_NURR1RXRa_1440: Odyssey Thera (OT) 24-hour HEK293T Protein Complementation Assay for Nurr1/retinoid X receptor (RXR) (AID 2283386)
Method in brief: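 Interaction of Nurr1 with RXRα brings fused reporter fragments together in human HEK293T cells, restoring a functional reporter. Fluorescence intensity is measured 24 h after chemical treatment, and values are analysed in the positive direction against DMSO.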

[4] = target: Peroxisome proliferator-activated receptor gamma (Homo sapiens) (UniProt P37231); assay: OT_PPARg_PPARgSRC1_1440: Odyssey Thera (OT) 24-hour Protein-Complementation Assay for Peroxisome Proliferator-activated Receptor Gamma/ SRC-1 Co-activator (AID 2283388)
Peroxisome proliferator-activated receptor gamma (Homo sapiens), sequence (P37231 whole entry, looked up, the tested form may be a part): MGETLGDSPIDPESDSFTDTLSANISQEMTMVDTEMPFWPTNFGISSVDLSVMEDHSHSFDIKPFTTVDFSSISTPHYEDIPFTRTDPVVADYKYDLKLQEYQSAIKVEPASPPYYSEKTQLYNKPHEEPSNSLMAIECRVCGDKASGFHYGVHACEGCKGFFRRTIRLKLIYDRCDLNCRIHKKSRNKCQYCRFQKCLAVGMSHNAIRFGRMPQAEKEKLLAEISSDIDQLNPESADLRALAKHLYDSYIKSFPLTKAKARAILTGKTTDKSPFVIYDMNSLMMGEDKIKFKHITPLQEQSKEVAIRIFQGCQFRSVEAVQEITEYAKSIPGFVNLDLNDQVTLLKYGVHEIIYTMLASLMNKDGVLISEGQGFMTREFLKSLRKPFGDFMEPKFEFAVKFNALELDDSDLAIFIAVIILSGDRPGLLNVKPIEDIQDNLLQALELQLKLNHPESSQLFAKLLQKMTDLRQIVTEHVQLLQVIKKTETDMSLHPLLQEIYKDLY
Method in brief: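 HEK293T cells transiently transfected with PPARg and SRC-1 fused via (Gly4Ser)2 linker to split Venus YFP fragments (IFP1/IFP2) were dosed 24 h; fixed, Draq5-stained, imaged at 488/635 nm; nuclear/cytoplasmic fluorescence ratio scored versus DMSO baseline, gain-of-signal.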

[5] = read-out: Tumor necrosis factor receptor superfamily member 6 (Homo sapiens) (UniProt P25445); assay: LTEA_HepaRG_FAS: Life Technologies and Expression Analysis (LTEA) Assay for Fas cell surface death receptor (FAS) using HepaRG (AID 2283447; active means hit-call score of the fitted dose curve at least 0.9, where 1 is the maximum; inactive means score below 0.9); conditions: mRNA level, 48 h; actives raise or lower the signal
Method in brief: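 Differentiated HepaRG cells in serum-free induction medium were exposed 48 h to 8 half-log concentrations up to 100 uM in 0.5% DMSO, in duplicate. FAS mRNA was measured by qRT-PCR normalised to ACTB, GAPDH and POLR2A; bidirectional fit versus DMSO.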

[6] = read-out: Fatty acid synthase (Homo sapiens) (UniProt P49327); assay: LTEA_HepaRG_FASN: Life Technologies and Expression Analysis (LTEA) Assay for Fatty Acid Synthase (FASN) using HepaRG (AID 2283448; active means hit-call score of the fitted dose curve at least 0.9, where 1 is the maximum; inactive means score below 0.9;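 on AC50: differentiated human HepaRG liver cells in serum-free induction medium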); conditions: mRNA level, 48 h; actives raise or lower the signal
Method in brief: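 FASN expression changes, up or down relative to 0.5% DMSO, were measured by qRT-PCR in human HepaRG cells after 48 h treatment with chemicals at eight concentrations (half-log steps from 100 uM).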

[7] = target: Bile acid receptor (Homo sapiens) (UniProt Q96RI1); assay: OT_FXR_FXRSRC1_0480: Odyssey Thera (OT) 8-hour HEK293T Protein-Complementation Assay for Farnesoid X receptor/SRC-1 Co-activator (AID 2283383)
Method in brief: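 Human kidney HEK293T cells carried FXR/SRC-1 fragment-complementation constructs. Compounds were added and incubated 8 h. Reporter reassembly upon receptor–co-activator interaction was then quantified by fluorescence, with curves fitted in the positive direction relative to DMSO.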

[8] = target: Peroxisome proliferator-activated receptor gamma (Homo sapiens) (UniProt P37231); assay: OT_PPARg_PPARgSRC1_0480: Odyssey Thera (OT) 8-hour Protein-Complementation Assay for Peroxisome Proliferator-activated Receptor Gamma / SRC-1 Co-activator (AID 2283387)
Method in brief: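 Protein-fragment complementation of split Venus YFP reports PPARg/SRC-1 interaction in HEK293T (transfected 48 h before treatment), exposed 8 h. Readout: N/C fluorescence ratio at 488 nm from imaging, Draq5 for segmentation, positive fit relative to DMSO.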

[9] = CEETOX_H295R_11DCORT: CeeTox H295R High-throughput Steroidogenesis Assay for 11-Deoxycortisol (11DCORT) (AID 2283432; active means hit-call score of the fitted dose curve at least 0.9, where 1 is the maximum; inactive means score below 0.9;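 on AC50: 11-deoxycortisol secreted into the medium measured by LC-MS/MS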); conditions: actives raise or lower the signal
Method in brief: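 Human adrenal H295R cells were prestimulated with 10 uM forskolin for 48 h, then exposed to test chemical (0.1% DMSO final) for 48 h. Medium 11-deoxycortisol was quantified by MTBE extraction and HPLC-MS/MS; bidirectional fitting relative to DMSO.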

[10] = CEETOX_H295R_OHPREG: CeeTox H295R High-throughput Steroidogenesis Assay for OH-Pregnenolone (OHPREG) (AID 2283434; active means hit-call score of the fitted dose curve at least 0.9, where 1 is the maximum; inactive means score below 0.9); conditions: actives raise or lower the signal
Method in brief: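 H295R cells pre-stimulated 48 h with 10 uM forskolin, then exposed 48 h to chemical in 0.1% DMSO. 17alpha-hydroxypregnenolone in medium quantified by MTBE extraction and HPLC-MS/MS; bidirectional fit versus DMSO, viability checked by MTT.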

[11] = CEETOX_H295R_OHPROG: CeeTox H295R High-throughput Steroidogenesis Assay for OH-Progesterone (OHPROG) (AID 2283435; active means hit-call score of the fitted dose curve at least 0.9, where 1 is the maximum; inactive means score below 0.9;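 on AC50: 17alpha-hydroxyprogesterone secreted into medium measured by HPLC-MS/MS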); conditions: actives raise or lower the signal
Method in brief: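 H295R, 10 uM forskolin prestim 48 h; cmpd in 0.1% DMSO 48 h; medium MTBE-extracted, HPLC-MS/MS for OH-progesterone; 7-pt std curve; bidirectional fit vs DMSO; MTT viability, chemicals diluted until viability >/=70%.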

[12] = CEETOX_H295R_CORTIC: CeeTox H295R High-throughput Steroidogenesis Assay for Corticosterone (CORTIC) (AID 2283437; active means hit-call score of the fitted dose curve at least 0.9, where 1 is the maximum; inactive means score below 0.9;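 further: corticosterone secreted into medium quantified by mass spectrometry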); conditions: actives raise or lower the signal
Method in brief: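 H295R adrenal cells prestimulated 48 hours with 10 uM forskolin, then exposed 48 hours to chemical in 0.1% DMSO. Corticosterone in medium measured by HPLC-MS/MS after MTBE extraction; MTT viability in the same wells; bidirectional fit versus DMSO.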

[13] = CEETOX_H295R_CORTISOL: CeeTox H295R High-throughput Steroidogenesis Assay for Cortisol (AID 2283438; active means hit-call score of the fitted dose curve at least 0.9, where 1 is the maximum; inactive means score below 0.9;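 further: cortisol secreted into medium quantified by LC-MS/MS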); conditions: actives raise or lower the signal
Method in brief: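 Forskolin 10 uM 48 h prestim → test cmpd in DMSO (0.1% final) 48 h → medium MTBE-extracted → LC-MS/MS cortisol vs 7-pt std curve. Gain/loss of signal fitted vs DMSO. MTT viability in same wells.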

[14] = CEETOX_H295R_DOC: CeeTox H295R High-throughput Steroidogenesis Assay for DOC (AID 2283439; active means hit-call score of the fitted dose curve at least 0.9, where 1 is the maximum; inactive means score below 0.9); conditions: actives raise or lower the signal
Method in brief: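 Readout: 11-deoxycorticosterone in culture medium by reverse-phase C18 HPLC with ESI+ tandem MS after MTBE extraction. Cells: H295R, forskolin-primed (10 uM, 48 h), chemical-treated 48 h; DMSO 0.1% final. Activity fitted bidirectionally versus DMSO.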

[15] = CEETOX_H295R_PROG: CeeTox H295R High-throughput Steroidogenesis Assay for Progesterone (PROG) (AID 2283442; active means hit-call score of the fitted dose curve at least 0.9, where 1 is the maximum; inactive means score below 0.9); conditions: actives raise or lower the signal
Method in brief: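 H295R human adrenal cells were prestimulated with 10 uM forskolin for 48 h, then exposed to test chemical (0.1% DMSO final) for 48 h. Medium progesterone was MTBE-extracted and quantified by HPLC-MS/MS, with bidirectional fitting against DMSO.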

[16] = CEETOX_H295R_ANDR: CeeTox H295R High-throughput Steroidogenesis Assay for Androstenedione (ANDR) (AID 2283436; active means hit-call score of the fitted dose curve at least 0.9, where 1 is the maximum; inactive means score below 0.9); conditions: actives raise or lower the signal
Method in brief: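 H295R cells, following OECD 456 with minor changes, exposed to chemicals for 48 h. Androstenedione in the medium was quantified by HPLC-MS/MS after MTBE extraction. Fitting was bidirectional versus DMSO; chemicals were diluted until MTT viability was ≥70%.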

Measured: AC50

Fatty acid synthase (Homo sapiens), sequence (P49327 whole entry, looked up): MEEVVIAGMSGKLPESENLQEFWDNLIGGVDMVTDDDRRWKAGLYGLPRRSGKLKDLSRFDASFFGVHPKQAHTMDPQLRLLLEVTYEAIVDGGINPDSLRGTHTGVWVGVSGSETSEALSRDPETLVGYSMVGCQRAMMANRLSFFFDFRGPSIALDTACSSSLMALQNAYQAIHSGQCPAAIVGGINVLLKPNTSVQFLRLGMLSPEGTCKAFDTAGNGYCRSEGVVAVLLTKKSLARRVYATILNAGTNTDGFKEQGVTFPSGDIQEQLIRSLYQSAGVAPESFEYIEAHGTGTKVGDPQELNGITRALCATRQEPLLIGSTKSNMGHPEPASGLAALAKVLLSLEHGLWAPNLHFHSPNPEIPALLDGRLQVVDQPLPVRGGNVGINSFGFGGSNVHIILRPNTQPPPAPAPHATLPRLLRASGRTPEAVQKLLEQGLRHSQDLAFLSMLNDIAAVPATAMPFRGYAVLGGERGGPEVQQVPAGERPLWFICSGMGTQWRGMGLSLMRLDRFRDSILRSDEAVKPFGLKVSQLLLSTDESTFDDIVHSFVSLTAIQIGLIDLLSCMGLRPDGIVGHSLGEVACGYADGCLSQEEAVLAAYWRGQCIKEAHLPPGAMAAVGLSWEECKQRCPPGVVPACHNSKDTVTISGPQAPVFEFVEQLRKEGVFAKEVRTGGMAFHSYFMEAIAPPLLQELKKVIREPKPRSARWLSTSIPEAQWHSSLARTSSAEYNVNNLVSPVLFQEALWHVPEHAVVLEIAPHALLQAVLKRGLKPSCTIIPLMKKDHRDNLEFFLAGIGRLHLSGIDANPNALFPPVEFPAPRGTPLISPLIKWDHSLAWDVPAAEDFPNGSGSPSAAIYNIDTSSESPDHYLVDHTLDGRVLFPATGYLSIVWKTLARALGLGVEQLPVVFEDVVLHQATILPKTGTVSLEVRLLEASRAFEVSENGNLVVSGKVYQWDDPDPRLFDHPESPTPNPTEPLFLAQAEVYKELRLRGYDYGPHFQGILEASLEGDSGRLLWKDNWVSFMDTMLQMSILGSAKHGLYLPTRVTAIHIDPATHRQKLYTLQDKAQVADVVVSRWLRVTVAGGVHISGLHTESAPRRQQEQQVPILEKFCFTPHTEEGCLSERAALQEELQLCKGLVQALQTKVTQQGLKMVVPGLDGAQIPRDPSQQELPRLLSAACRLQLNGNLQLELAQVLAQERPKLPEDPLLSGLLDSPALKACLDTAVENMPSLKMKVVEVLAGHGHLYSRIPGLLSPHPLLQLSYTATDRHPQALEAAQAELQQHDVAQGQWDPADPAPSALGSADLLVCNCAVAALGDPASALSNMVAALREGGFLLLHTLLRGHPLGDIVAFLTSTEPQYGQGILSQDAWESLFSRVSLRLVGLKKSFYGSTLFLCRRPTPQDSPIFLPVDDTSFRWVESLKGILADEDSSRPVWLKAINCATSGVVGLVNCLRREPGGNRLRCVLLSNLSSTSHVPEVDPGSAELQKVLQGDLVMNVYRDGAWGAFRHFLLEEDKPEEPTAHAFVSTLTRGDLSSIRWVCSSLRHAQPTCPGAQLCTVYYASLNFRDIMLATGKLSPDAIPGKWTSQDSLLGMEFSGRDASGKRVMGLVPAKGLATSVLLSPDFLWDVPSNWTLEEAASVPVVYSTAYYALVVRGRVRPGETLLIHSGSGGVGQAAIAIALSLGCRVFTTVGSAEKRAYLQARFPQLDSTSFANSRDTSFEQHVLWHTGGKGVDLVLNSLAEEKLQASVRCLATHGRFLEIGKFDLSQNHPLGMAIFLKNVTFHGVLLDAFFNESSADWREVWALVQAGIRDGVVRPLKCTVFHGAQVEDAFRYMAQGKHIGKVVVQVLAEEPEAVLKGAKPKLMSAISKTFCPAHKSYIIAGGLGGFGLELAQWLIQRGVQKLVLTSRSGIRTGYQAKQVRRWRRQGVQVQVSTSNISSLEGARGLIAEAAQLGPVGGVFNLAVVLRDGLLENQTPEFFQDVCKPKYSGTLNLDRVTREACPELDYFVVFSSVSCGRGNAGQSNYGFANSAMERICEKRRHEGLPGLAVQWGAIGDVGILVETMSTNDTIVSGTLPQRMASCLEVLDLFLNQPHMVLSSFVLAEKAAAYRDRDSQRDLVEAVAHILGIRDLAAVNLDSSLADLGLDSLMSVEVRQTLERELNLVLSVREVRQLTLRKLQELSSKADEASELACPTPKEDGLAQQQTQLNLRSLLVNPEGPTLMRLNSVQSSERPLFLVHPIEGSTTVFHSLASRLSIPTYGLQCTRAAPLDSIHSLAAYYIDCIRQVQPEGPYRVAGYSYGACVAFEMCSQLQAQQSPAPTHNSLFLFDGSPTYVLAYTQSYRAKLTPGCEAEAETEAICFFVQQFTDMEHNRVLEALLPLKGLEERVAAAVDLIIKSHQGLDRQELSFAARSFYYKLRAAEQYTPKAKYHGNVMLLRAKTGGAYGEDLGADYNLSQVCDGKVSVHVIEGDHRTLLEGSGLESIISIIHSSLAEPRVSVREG

CC(O)CN(CCN(CC(C)O)CC(C)O)CC(C)O (configuration not stated)
inactive: [1] | [2] | [3] | [4] | [5]
active: [6] 12.4 µM

C1=CCCC=CCCC=CCC1
inactive: [7] | [1] | [2] | [3] | [4] | [5] | [6]

Nc1nc2ncc(CNc3ccc(C(=O)N[C@@H](CCC(=O)O)C(=O)O)cc3)nc2c(=O)[nH]1
inactive: [2] | [3] | [4] | [5] | [6]

O=C(CCCCCCCCc1cccnc1)N1CCC(C=C(c2ccccc2)c2ccccc2)CC1
inactive: [2] | [4]
active: [3] 12 µM | [5] 50 µM | [6] 50 µM

CC(=O)OC[C@H]1O[C@@](COC(C)=O)(O[C@H]2O[C@H](COC(C)=O)[C@@H](OC(C)=O)[C@H](OC(C)=O)[C@H]2OC(C)=O)[C@@H](OC(C)=O)[C@@H]1OC(C)=O
inactive: [2] | [3] | [5] | [6]

O=C1CCC(N2C(=O)c3ccccc3C2=O)C(=O)N1 (configuration not stated)
inactive: [2] | [3] | [8] | [4] | [5] | [6]

CC[C@H]1OC(=O)[C@H](C)[C@@H](O[C@H]2C[C@@](C)(OC)[C@@H](O)[C@H](C)O2)[C@H](C)[C@@H](O[C@@H]2O[C@H](C)C[C@H](N(C)C)[C@H]2O)[C@](C)(O)C[C@@H](C)C(=O)[C@H](C)[C@@H](O)[C@]1(C)O
inactive: [2] | [3] | [8] | [4] | [5] | [6]

CN(C)c1ccc(N=NS(=O)(=O)O)cc1
inactive: [2] | [5] | [6]

O=C(O)c1cc(N=Nc2ccc(S(=O)(=O)Nc3ccccn3)cc2)ccc1O
inactive: [2] | [3] | [8] | [4] | [5] | [6]

CCN(C(=O)c1cc(C)cc(OC[C@H](C)Nc2ccncc2)c1)C(C)C
active: [5] 8.02 µM | [6] 5.84 µM
inactive: [4]

Cn1c(=O)c2c(ncn2C)n(C)c1=O
inactive: [2] | [3] | [4] | [5] | [6]

NC(=O)NO
inactive: [2] | [3] | [5] | [6]

CC1=CC(=O)CC(C)(C)C1
not listed: [1] | [7] | [8] | [16]
inactive: all other assays above

CNCc1ccc(NC(=O)c2c[nH]c3c2C(=O)CCC3)cc1
inactive: [2] | [3] | [8] | [4] | [5] | [6]

Cc1[nH]cnc1C[C@H]1CCc2c(C)c3ccccc3n2C1=O
inactive: [2]
active: [5] 69.3 µM | [6] 29.9 µM

COCCOc1cc2cc(C(=O)NC3CCN(C(C)C)CC3)n(CC(=O)Nc3ccc(Cl)cn3)c2cn1
active: [6] 32.5 µM
inactive: [2] | [3] | [5]

CC(=O)OCCC(C)C
inactive: [2] | [3] | [8] | [4] | [5] | [6]

O=C1OC(=O)C2C3C=CC(C3)C12 (configuration not stated)
inactive: [2] | [3] | [4] | [5] | [6]

CCOCCO
inactive: [2] | [3] | [8] | [4] | [5] | [6]

Clc1nc(Cl)c(Cl)c(Cl)c1Cl
inactive: [2] | [3] | [8] | [4] | [5] | [6]

On1ccccc1=S
inactive: [2] | [3] | [8] | [4] | [6]

CCCCCCCCCCCCc1ccccc1
inactive: [4] | [5] | [6]

CCCN(C1CCN(C(=O)C2CCNCC2)CC1)[C@@H]1CCc2ccc(OC)cc2C1
inactive: [4] | [5]
active: [2] 87.3 µM | [3] 64.8 µM | [6] 80.6 µM

O=C(O)CCN(C1(C(=O)NO)CCCC1)S(=O)(=O)c1ccc(Oc2ccc(F)cc2)cc1
inactive: [2] | [3] | [8] | [4] | [5] | [6]

CCCCCCc1ccc(O)cc1O
inactive: [2] | [8] | [4] | [5] | [6]

C[C@](N)(Cc1ccc(O)c(O)c1)C(=O)O
inactive: [2] | [3] | [8] | [4] | [15] | [5] | [6]

Fc1ccccc1[C@@H](F)COC1CCC(Nc2ncnc3[nH]ncc23)CC1 (some centres not stated)
inactive: [2] | [4] | [16] | [14] | [15] | [5]
active: [9] 5 µM | [10] 5 µM | [11] 3.91 µM | [12] 1.41 µM | [13] 5 µM | [6] 50 µM

O=C(O)c1cccc(N(Cc2cccnc2)c2ccc(OC(F)F)c(OC(F)F)c2)c1
active: [2] 29.4 µM | [3] 32.4 µM | [11] 7.82 µM | [6] 81.3 µM
inactive: [8] | [4] | [10] | [16] | [15] | [5]

CC(=O)c1ccc2c(c1)[C@H](NC(=O)c1ccc(F)cc1)[C@@H](O)C(C)(C)O2
inactive: [8] | [4] | [5] | [6]

O=C(O)CC(O)C(=O)O (configuration not stated)
inactive: [2] | [3] | [4] | [5] | [6]

CC(C)CC(C)(O)C#CC(C)(O)CC(C)C (configuration not stated)
active: [9] 68.2 µM
not listed: [1] | [3] | [5] | [7] | [16]
inactive: all other assays above

CC(C)CCCCCCOC(=O)c1ccc(C(=O)OCCCCCCC(C)C)c(C(=O)OCCCCCCC(C)C)c1
inactive: [2] | [3] | [8] | [4] | [5] | [6]
